High-throughput results as filed in PubChem.
Autophagy HCS: modulators of autophagy; hit rate 0.98% among 190,000; MEF GFP-LC3 puncta imaging; test concentration mostly 10 µM; AID 463193; calls only at 10 µM (by protocol);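 active means percentage of spot-positive cells more than 3 SD above its plate mean, without a fluorescence outlier flag or 80% toxicity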
HCT116 bCat-KO: beta-catenin-lacking colon tumor cell growth suppression. HCT116 beta-catenin knockout viability, CellTiter-Glo, 60 h; stronger effect = lower value. viability, % at 10 µM. hit rate 1.5% among 140,000;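 active means viability at or under a set limit, the compound median less 4 SD, cut at about 6% in these data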
Insulin prom up: MIN6 insulin promoter up-regulation. MIN6 insulin promoter-GFP reporter, high-content imaging; stronger effect = higher value. z-score at 5 µM. hit rate 0.3% among 190,000. AID 1625;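 active means z-score above 3 at 5 µM with at least 500 cells counted in the well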
Lmaj promast: inhibitors of Leishmania major promastigote growth; Leishmania major promastigotes, resazurin fluorescence viability; inhibition, % at 10 µM; hit rate 9% among 200,000; in the data active means inhibition above about 50%;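 further: promastigotes grown with compound for 44 hours at 28 °C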
INS promoter inh: TRM-6 insulin promoter activity inhibition | TRM-6 cells (human fetal islet line), insulin promoter-eGFP reporter, imaging; reporter expression induced with tamoxifen | inhibition, % at 2 µM | hit rate 0.9% among 130,000;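 active means inhibition above the mean plus 3 SD, with well images judged a real hit on visual review, cut at about 60% in these data, passing the limit was not always enough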
HCT116 PTEN-null: suppresses growth of cells with PTEN deletion; HCT116 PTEN-null viability, CellTiter-Glo, 60 h; stronger effect = lower value; viability, % at 10 µM; hit rate 1.2% among 140,000; AID 827;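 active means viability at or below a set limit, 4 SD under the median of all tested compounds, cut at about 3.7% in these data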;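 further: PTEN knockout HCT116 line with beta catenin targeted HCT116 as companion control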
Hits are given with their value. A selection: hits, their analogues and other compounds. The true share with any hit is near 9.6%.

What do the screens show for `O=C(/C=C/c1ccc(S(=O)(=O)NCc2ccco2)cc1)NCc1cccc(Cl)c1`?
Autophagy HCS: inactive; HCT116 bCat-KO: inactive; Insulin prom up: inactive; Lmaj promast: 94; INS promoter inh: inactive; HCT116 PTEN-null: inactive

How did Cc1ccc(OCCOCCn2ccnc2)c(Br)c1 do in these assays?
Autophagy HCS: inactive; HCT116 bCat-KO: inactive; Insulin prom up: inactive; Lmaj promast: 92; INS promoter inh: inactive; HCT116 PTEN-null: inactive

How did Cc1ccc2c(c1)cc(CN(Cc1cccnc1)C(=O)NCc1ccccc1)c1nnnn12 do in these assays?
Autophagy HCS: inactive; HCT116 bCat-KO: inactive; Insulin prom up: inactive; Lmaj promast: 100; INS promoter inh: inactive; HCT116 PTEN-null: inactive

What do the screens show for `CC(C)Cc1nc(N2CCN(C(=O)c3ccccc3)CC2)c(C#N)c2c1CCC2`?
Autophagy HCS: inactive; HCT116 bCat-KO: inactive; Insulin prom up: inactive; Lmaj promast: inactive; INS promoter inh: inactive; HCT116 PTEN-null: inactive

What do the screens show for `Cc1ccc(C(=O)N/N=C\c2ccc[nH]2)cn1`?
Autophagy HCS: inactive; HCT116 bCat-KO: inactive; Lmaj promast: inactive; INS promoter inh: inactive; HCT116 PTEN-null: inactive

How did Cc1ccc(C)c(NC(=O)C2C(c3ccccc3)C2(Cl)Cl)c1 (centres undefined) do in these assays?
Autophagy HCS: inactive; HCT116 bCat-KO: inactive; Insulin prom up: inactive; Lmaj promast: inactive; HCT116 PTEN-null: inactive

What do the screens show for `CC1CN(c2ccc([N+](=O)[O-])cn2)CC(C)O1` (centres undefined)?
Insulin prom up: inactive

Results for Cc1ccc(-c2cn(-c3ccc(SC(F)F)cc3)c3[n+]2CCC3)cc1 ?
Autophagy HCS: inactive; HCT116 bCat-KO: inactive; Insulin prom up: inactive; Lmaj promast: 98.5; INS promoter inh: inactive; HCT116 PTEN-null: inactive

Results for COC(=O)c1cc2ccsc2n1Cc1cccc(F)c1 ?
Autophagy HCS: inactive; HCT116 bCat-KO: inactive; Insulin prom up: inactive; Lmaj promast: inactive; INS promoter inh: inactive; HCT116 PTEN-null: inactive

What do the screens show for `Cc1ccc(C)c(NC(=S)NC(C)C(c2cccs2)N2CCOCC2)c1` (centres undefined)?
Autophagy HCS: inactive; HCT116 bCat-KO: inactive; Insulin prom up: inactive; Lmaj promast: inactive; INS promoter inh: inactive; HCT116 PTEN-null: inactive

What do the screens show for `O=C1CC(N2CCN(c3ccc(S(=O)(=O)N4CCOCC4)cc3)CC2)C(=O)N1Cc1ccccc1` (centres undefined)?
Autophagy HCS: inactive; HCT116 bCat-KO: inactive; Insulin prom up: inactive; Lmaj promast: inactive; INS promoter inh: inactive; HCT116 PTEN-null: inactive

How did CCCc1cc(-c2nc(-c3ccc(Cl)cc3)cs2)ccn1 do in these assays?
Autophagy HCS: inactive; HCT116 bCat-KO: inactive; Insulin prom up: inactive; Lmaj promast: inactive; HCT116 PTEN-null: inactive

Results for CC1CCCC(C)N1CC(C)(C)NS(=O)(=O)c1ccc(Cl)cc1 (centres undefined) ?
Autophagy HCS: inactive; HCT116 bCat-KO: inactive; Insulin prom up: inactive; Lmaj promast: 88.2; INS promoter inh: inactive; HCT116 PTEN-null: inactive

Results for CCN(Cc1ccccc1)S(=O)(=O)c1ccc(OC)c2ncccc12 ?
Insulin prom up: inactive

How did N#Cc1c(Nc2ccccc2)sc(C(=O)c2ccc(F)cc2)c1N do in these assays?
Autophagy HCS: inactive; HCT116 bCat-KO: inactive; Insulin prom up: inactive; Lmaj promast: 66; INS promoter inh: inactive; HCT116 PTEN-null: inactive

What do the screens show for `c1ccc(-c2nnc(-c3ccccc3)o2)cc1`?
Autophagy HCS: inactive; HCT116 bCat-KO: inactive; Insulin prom up: inactive; Lmaj promast: inactive; INS promoter inh: inactive; HCT116 PTEN-null: inactive

Results for Cc1cccc(NC(=S)N2CCC(N(C)CC3CCCO3)CC2)c1 (centres undefined) ?
Autophagy HCS: inactive; Insulin prom up: inactive; Lmaj promast: 85.5; INS promoter inh: inactive

How did CCOC(=O)C1CCN(Cc2ccc(F)c(F)c2)CC1 do in these assays?
Autophagy HCS: inactive; HCT116 bCat-KO: inactive; Insulin prom up: inactive; Lmaj promast: 80; INS promoter inh: inactive; HCT116 PTEN-null: inactive

Results for Cn1cccc1Cc1nnc(SCC(=O)Nc2nc3ccccc3s2)n1CCc1ccccc1 ?
Autophagy HCS: active; HCT116 bCat-KO: inactive; Insulin prom up: inactive; Lmaj promast: inactive; HCT116 PTEN-null: inactive

Results for COc1cccc(/C=C/C(=O)c2ccc[nH]2)c1 ?
Autophagy HCS: inactive; HCT116 bCat-KO: inactive; Insulin prom up: inactive; Lmaj promast: 100; INS promoter inh: inactive; HCT116 PTEN-null: inactive

What do the screens show for `O=C(c1ccccc1[N+](=O)[O-])N1CCc2ccccc2C1`?
Autophagy HCS: inactive; HCT116 bCat-KO: inactive; Insulin prom up: inactive; Lmaj promast: inactive; HCT116 PTEN-null: inactive

What do the screens show for `O=C(NNc1nc(-c2ccccc2)cs1)c1ccco1`?
Autophagy HCS: inactive; HCT116 bCat-KO: inactive; Insulin prom up: inactive; Lmaj promast: 66.8; INS promoter inh: inactive; HCT116 PTEN-null: inactive

What do the screens show for `Cc1cc(C)n(Cc2ccc(NC(=O)c3ccc(COc4ccccc4Br)cc3)cc2)n1`?
Autophagy HCS: inactive; HCT116 bCat-KO: inactive; Lmaj promast: 56.1; INS promoter inh: inactive; HCT116 PTEN-null: inactive

Results for O=C1CCc2ccc(NS(=O)(=O)c3ccc(F)cc3)cc2N1 ?
Autophagy HCS: inactive; Insulin prom up: inactive; Lmaj promast: inactive

What do the screens show for `CCn1c(O)c(C2=c3ccccc3=NC2=O)c2cc(Br)ccc21`?
Autophagy HCS: inactive; Insulin prom up: inactive; Lmaj promast: 100

What do the screens show for `Cc1ccc(/C=N/NC(=O)c2cc(-c3cccnc3)nc3ccccc23)cc1`?
Autophagy HCS: inactive; Insulin prom up: inactive; Lmaj promast: inactive; INS promoter inh: inactive

Results for O=C(O)c1cccc(NC(=S)N/N=C/c2cccc(O)c2)c1 ?
Autophagy HCS: inactive; Insulin prom up: inactive; Lmaj promast: inactive; INS promoter inh: 78

Results for Nc1nc(SCc2ccc(Cl)c(Cl)c2)n[nH]1 ?
Autophagy HCS: inactive; HCT116 bCat-KO: inactive; Insulin prom up: inactive; Lmaj promast: inactive; HCT116 PTEN-null: inactive

Results for Cc1ccc(Nc2nc(N)c([N+](=O)[O-])c(NCc3ccco3)n2)cc1C ?
Autophagy HCS: inactive; HCT116 bCat-KO: inactive; Insulin prom up: inactive; Lmaj promast: 70; INS promoter inh: inactive; HCT116 PTEN-null: inactive

How did COc1ccc(/C=c2\s/c(=C(/C#N)C(=O)NCc3ccco3)n(-c3ccccc3)c2=O)cc1 do in these assays?
Autophagy HCS: inactive; HCT116 bCat-KO: inactive; Insulin prom up: inactive; Lmaj promast: 62; INS promoter inh: inactive; HCT116 PTEN-null: inactive

Results for O=C(NCc1ccccc1)N1CCOCC1 ?
Insulin prom up: inactive

What do the screens show for `CC1CC(C)CN(CC(C)(C)NS(=O)(=O)c2ccccc2)C1` (centres undefined)?
Autophagy HCS: inactive; HCT116 bCat-KO: inactive; Insulin prom up: inactive; Lmaj promast: 88.9; INS promoter inh: inactive; HCT116 PTEN-null: inactive

What do the screens show for `O=C(CSc1cc(Cl)ccc1Cl)NC1CCCc2ccccc21` (centres undefined)?
Autophagy HCS: inactive; HCT116 bCat-KO: inactive; Insulin prom up: inactive; Lmaj promast: 57; INS promoter inh: inactive; HCT116 PTEN-null: inactive

How did COc1ccc(Br)cc1C(=O)Nc1cccc(-c2nnc(-c3ccco3)o2)c1 do in these assays?
Autophagy HCS: inactive; Lmaj promast: inactive; INS promoter inh: inactive

Results for CC1=C(C(=O)Nc2ccccc2)C(c2cccc([N+](=O)[O-])c2)Nc2nc3ccccc3n21 (centres undefined) ?
Autophagy HCS: inactive; HCT116 bCat-KO: inactive; Insulin prom up: inactive; Lmaj promast: 98; INS promoter inh: inactive; HCT116 PTEN-null: inactive
